Test results: PubChem BioAssay AID1053119 (Broad Institute, 2014)
Entries with a potency or affinity are not part of this list. Inconclusive results are not listed. The source made the active and inactive calls.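 Rule for the calls: active = signal loss from cell killing with fitted potency at or below twice the top valid dose; inconclusive = flat drop of 30 to 70%, or unreliable curve fit; inactive = opposite direction, flat within 30%, or weaker potency.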

Experiment: A549 cell cytotoxicity, dose response, cytotoxicity control, cherry-picks, 26 µM top dose (AID 1053119)

C=C1C(=O)O[C@@H]2C[C@@H](C)[C@@H]3C=CC(=O)[C@@]3(C)[C@@H](O)[C@H]12
outcome: inactive
